Assay results reported in the supplement of paper PMC10849652.
About 8,800 targets were measured; listed, in parts, are those with a hit and a random draw of the rest. About 0.5% of all pairs of compound and target were hits.

Assays:
Assay in all cases: log2 fold change, soluble protein after heating vs DMSO (PISA); higher = thermal stabilisation; K562 lysate, 10 uM; active = over 0.2 and 3.5 SD of the protein, either way, in both replicates (recomputed)
[1] = compound: CS(=O)(=O)CCNCc1ccc(-c2ccc3ncnc(Nc4ccc(OCc5cccc(F)c5)c(Cl)c4)c3c2)o1 [lapatinib]
Summary of the method: (§1)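 The values are log-two fold changes in thermal stability compared with solvent controls and come from duplicates. They were obtained by TMTpro 16plex LC-MS/MS, with channel sums equalised, on the supernatant after 21,000xg for 90 min. That supernatant came from crude K562 extract at 1 mg/mL protein treated with 10 μM compound for 30 min, heated for 3 min across 48°C-58°C, pooled and brought to 0.5% NP-40 at 4°C.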

[2] = compound: CS(=O)(=O)N1CCN(Cc2cc3nc(-c4cccc5[nH]ncc45)nc(N4CCOCC4)c3s2)CC1 [pictilisib]
Summary of the method: as §1

[3] = compound: C[C@@H](Oc1cc(-c2cnn(C3CCNCC3)c2)cnc1N)c1c(Cl)ccc(F)c1Cl [crizotinib]
Summary of the method: as §1

[4] = compound: C[C@H](C1=CC=C(C=C1)C(=O)NC2=C3C=CNC3=NC=C2)N
Summary of the method: as §1

[5] = compound: C[C@H](Nc1ncnc2nc[nH]c12)c1cc2cccc(Cl)c2c(=O)n1-c1ccccc1 [duvelisib]
Summary of the method: as §1

[6] = compound: Cc1cc(Nc2cc(CN3CCOCC3)c3nc(C)c(Cc4ccc(Cl)cc4F)n3n2)n[nH]1 [gandotinib]
Summary of the method: as §1

[7] = compound: Cc1cc(Nc2cc(N3CCN(C)CC3)nc(Sc3ccc(NC(=O)C4CC4)cc3)n2)n[nH]1 [tozasertib]
Summary of the method: as §1

[8] = compound: Cc1ccc(-n2nc(C(C)(C)C)cc2NC(=O)Nc2ccc(OCCN3CCOCC3)c3ccccc23)cc1 [doramapimod]
Summary of the method: as §1

[9] = compound: Cc1ccc(NC(=O)c2ccc(CN3CC[C@H](N(C)C)C3)c(C(F)(F)F)c2)cc1Nc1nccc(-c2cncnc2)n1 [bafetinib]
Summary of the method: as §1

[10] = compound: Cc1cccc(CC(=O)N2CCc3c2ccc(-c2cn(C)c4ncnc(N)c24)c3F)n1
Summary of the method: as §1

[11] = compound: Cc1cn(-c2cc(NC(=O)c3ccc(C)c(Nc4nccc(-c5cccnc5)n4)c3)cc(C(F)(F)F)c2)cn1 [nilotinib]
Summary of the method: as §1

[12] = compound: Cc1nc(Nc2n[nH]c3c2CN(C(=O)N[C@H](CN(C)C)c2ccccc2)C3(C)C)c2sccc2n1
Summary of the method: as §1

[13] = compound: Cc1nc(Nc2ncc(C(=O)Nc3c(C)cccc3Cl)s2)cc(N2CCN(CCO)CC2)n1 [dasatinib]
Summary of the method: as §1

[14] = compound: Cc1ncc(-c2ccnc(Nc3ccc(S(C)(=O)=O)cc3)n2)n1C(C)C
Summary of the method: as §1

[15] = compound: Cn1cc(-c2ccc3c(c2)CCN3C(=O)Cc2cccc(C(F)(F)F)c2)c2c(N)ncnc21
Summary of the method: as §1

[16] = compound: Cn1cc(CNCC2CCN(c3ncc(C(=O)NO)cn3)CC2)c2ccccc21 [quisinostat]
Summary of the method: as §1

[17] = compound: Cn1cncc1[C@@](N)(c1ccc(Cl)cc1)c1ccc2c(c1)c(-c1cccc(Cl)c1)cc(=O)n2C [tipifarnib]
Summary of the method: as §1

[18] = compound: NC(=O)Nc1cc(-c2cccc(F)c2)sc1C(=O)N[C@H]1CCCNC1
Summary of the method: as §1

[19] = compound: NC(=O)c1cnc(N[C@@H]2CCCC[C@@H]2N)nc1Nc1cccc(-n2nccn2)c1
Summary of the method: as §1

[20] = compound: NC1(c2ccc(-c3nc4ccn5c(=O)[nH]nc5c4cc3-c3ccccc3)cc2)CCC1
Summary of the method: as §1

Measured: log2 fold change

UTP3 (UniProt Q9NQZ2)
UniProt Q9NQZ2, sequence (Q9NQZ2 whole entry, looked up): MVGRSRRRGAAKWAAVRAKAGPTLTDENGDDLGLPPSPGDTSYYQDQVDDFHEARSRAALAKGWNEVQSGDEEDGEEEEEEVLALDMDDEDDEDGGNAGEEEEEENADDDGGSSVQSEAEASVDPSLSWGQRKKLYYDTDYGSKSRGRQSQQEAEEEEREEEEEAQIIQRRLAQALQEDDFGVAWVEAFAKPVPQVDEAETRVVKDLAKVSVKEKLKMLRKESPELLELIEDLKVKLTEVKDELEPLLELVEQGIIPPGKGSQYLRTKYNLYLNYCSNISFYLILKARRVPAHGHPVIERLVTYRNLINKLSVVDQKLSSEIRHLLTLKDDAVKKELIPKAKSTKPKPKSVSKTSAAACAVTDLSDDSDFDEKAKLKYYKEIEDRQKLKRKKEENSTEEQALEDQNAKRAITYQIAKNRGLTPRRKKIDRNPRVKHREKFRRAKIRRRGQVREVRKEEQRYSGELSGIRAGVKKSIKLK
inactive: [1] 0.002 | [2] -0.031 | [3] -0.094 | [4] -0.008 | [5] 0.031 | [6] -0.007 | [7] -0.027 | [8] 0.066 | [9] -0.061 | [10] 0.029 | [11] -0.106 | [12] 0.008 | [13] -0.048 | [14] -0.054 | [15] -0.023 | [16] 0.014 | [17] 0.051 | [18] 0.065 | [19] 0.002 | [20] 0

USP9X (UniProt Q93008)
inactive: [1] -0.031 | [2] -0.027 | [3] -0.058 | [4] -0.015 | [5] -0.017 | [6] -0.127 | [7] 0.011 | [8] 0.004 | [9] -0.034 | [10] 0.027 | [11] -0.01 | [12] 0 | [13] -0.045 | [14] 0.002 | [15] 0 | [16] -0.017 | [17] -0.024 | [18] 0.03 | [19] 0.02 | [20] -0.003

USP10 isoform 2 (UniProt Q14694)
UniProt Q14694, sequence (Q14694 whole entry, looked up): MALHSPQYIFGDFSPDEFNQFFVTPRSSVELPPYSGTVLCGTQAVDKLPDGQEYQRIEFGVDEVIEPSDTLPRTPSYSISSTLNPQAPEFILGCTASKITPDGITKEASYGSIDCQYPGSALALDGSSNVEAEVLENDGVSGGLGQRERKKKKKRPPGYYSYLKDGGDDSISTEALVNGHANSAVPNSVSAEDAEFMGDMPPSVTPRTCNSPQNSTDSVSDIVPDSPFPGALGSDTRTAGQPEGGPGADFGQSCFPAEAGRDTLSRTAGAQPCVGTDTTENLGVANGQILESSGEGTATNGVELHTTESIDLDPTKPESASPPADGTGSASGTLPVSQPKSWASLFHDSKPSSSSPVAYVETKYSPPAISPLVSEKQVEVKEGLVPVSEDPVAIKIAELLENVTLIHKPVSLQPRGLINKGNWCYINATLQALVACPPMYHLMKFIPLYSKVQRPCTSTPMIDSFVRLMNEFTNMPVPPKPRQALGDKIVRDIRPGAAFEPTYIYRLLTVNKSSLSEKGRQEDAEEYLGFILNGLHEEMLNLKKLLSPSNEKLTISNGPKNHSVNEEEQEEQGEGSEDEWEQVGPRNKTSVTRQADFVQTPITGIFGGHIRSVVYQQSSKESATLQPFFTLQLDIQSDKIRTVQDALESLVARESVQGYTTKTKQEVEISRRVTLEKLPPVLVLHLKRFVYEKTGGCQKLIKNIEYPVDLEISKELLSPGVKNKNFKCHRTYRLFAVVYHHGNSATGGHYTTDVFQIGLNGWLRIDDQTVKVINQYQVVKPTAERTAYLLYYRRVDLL
inactive: [1] -0.01 | [2] -0.015 | [3] -0.03 | [4] -0.024 | [5] 0.009 | [6] -0.046 | [7] -0.014 | [8] -0.016 | [9] -0.014 | [10] 0.028 | [11] -0.022 | [12] 0.013 | [13] -0.058 | [14] 0.013 | [15] -0.013 | [16] -0.081 | [17] -0.007 | [18] 0.034 | [19] -0.011 | [20] -0.012

UXT isoform 2 (UniProt Q9UBK9)
UniProt Q9UBK9, sequence (Q9UBK9 whole entry, looked up): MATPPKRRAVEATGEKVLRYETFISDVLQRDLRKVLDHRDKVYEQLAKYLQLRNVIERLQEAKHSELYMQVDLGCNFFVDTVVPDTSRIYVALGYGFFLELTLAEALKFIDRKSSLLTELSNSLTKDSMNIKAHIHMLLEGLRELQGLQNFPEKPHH
inactive: [1] -0.018 | [2] -0.073 | [3] 0.003 | [4] -0.018 | [5] -0.006 | [6] 0.084 | [7] -0.053 | [8] 0.012 | [9] 0.089 | [10] 0.065 | [11] 0.012 | [12] -0.019 | [13] 0.079 | [14] 0.019 | [15] -0.05 | [16] -0.03 | [17] -0.015 | [18] -0.04 | [19] -0.026 | [20] -0.036

ZNF609 (UniProt O15014)
inactive: [1] 0.023 | [2] -0.054 | [3] 0.026 | [4] -0.028 | [5] -0.042 | [6] 0.16 | [7] 0.024 | [8] -0.064 | [9] -0.111 | [10] 0.187 | [11] -0.14 | [12] -0.023 | [13] -0.014 | [14] 0.001 | [15] -0.044 | [16] -0.006 | [17] 0.01 | [18] 0.061 | [19] -0.015 | [20] 0.003

ZNF318 (UniProt Q5VUA4)
inactive: [1] 0.031 | [2] 0.059 | [3] 0.023 | [4] -0.008 | [5] 0.046 | [6] -0.021 | [7] -0.019 | [8] -0.01 | [9] -0.086 | [10] 0.112 | [11] 0.043 | [12] -0.05 | [13] -0.104 | [14] -0.034 | [15] -0.002 | [16] 0.088 | [17] -0.065 | [18] -0.004 | [19] -0.078 | [20] -0.028

VPS13C (UniProt Q709C8)
inactive: [1] -0.008 | [2] 0.023 | [3] 0.003 | [4] -0.065 | [5] 0.021 | [6] -0.055 | [7] 0.052 | [8] -0.006 | [9] -0.054 | [10] 0.213 | [11] 0.138 | [12] 0.043 | [13] -0.011 | [14] -0.069 | [15] -0.039 | [16] -0.034 | [17] -0.177 | [18] -0.009 | [19] -0.028 | [20] -0.05

XPO6 (UniProt Q96QU8)
inactive: [1] -0.012 | [2] -0.069 | [3] -0.086 | [4] -0.158 | [5] 0.06 | [6] 0.005 | [7] 0.072 | [8] 0.034 | [9] -0.105 | [10] 0.175 | [11] 0.005 | [12] 0.027 | [13] -0.008 | [14] -0.054 | [15] -0.026 | [16] -0.123 | [17] -0.018 | [18] 0.078 | [19] 0.033 | [20] -0.04

ZC3H11A (UniProt O75152)
inactive: [1] -0.09 | [2] -0.046 | [3] -0.071 | [4] 0.222 | [5] 0.013 | [6] -0.12 | [7] 0.016 | [8] 0.013 | [9] -0.113 | [10] -0.134 | [11] -0.021 | [12] -0.006 | [13] -0.021 | [14] 0.041 | [15] -0.022 | [16] -0.094 | [17] -0.007 | [18] 0 | [19] 0.004 | [20] 0.035

ZMYND8 isoform 19 (UniProt Q9ULU4)
UniProt Q9ULU4, sequence (Q9ULU4 whole entry, looked up): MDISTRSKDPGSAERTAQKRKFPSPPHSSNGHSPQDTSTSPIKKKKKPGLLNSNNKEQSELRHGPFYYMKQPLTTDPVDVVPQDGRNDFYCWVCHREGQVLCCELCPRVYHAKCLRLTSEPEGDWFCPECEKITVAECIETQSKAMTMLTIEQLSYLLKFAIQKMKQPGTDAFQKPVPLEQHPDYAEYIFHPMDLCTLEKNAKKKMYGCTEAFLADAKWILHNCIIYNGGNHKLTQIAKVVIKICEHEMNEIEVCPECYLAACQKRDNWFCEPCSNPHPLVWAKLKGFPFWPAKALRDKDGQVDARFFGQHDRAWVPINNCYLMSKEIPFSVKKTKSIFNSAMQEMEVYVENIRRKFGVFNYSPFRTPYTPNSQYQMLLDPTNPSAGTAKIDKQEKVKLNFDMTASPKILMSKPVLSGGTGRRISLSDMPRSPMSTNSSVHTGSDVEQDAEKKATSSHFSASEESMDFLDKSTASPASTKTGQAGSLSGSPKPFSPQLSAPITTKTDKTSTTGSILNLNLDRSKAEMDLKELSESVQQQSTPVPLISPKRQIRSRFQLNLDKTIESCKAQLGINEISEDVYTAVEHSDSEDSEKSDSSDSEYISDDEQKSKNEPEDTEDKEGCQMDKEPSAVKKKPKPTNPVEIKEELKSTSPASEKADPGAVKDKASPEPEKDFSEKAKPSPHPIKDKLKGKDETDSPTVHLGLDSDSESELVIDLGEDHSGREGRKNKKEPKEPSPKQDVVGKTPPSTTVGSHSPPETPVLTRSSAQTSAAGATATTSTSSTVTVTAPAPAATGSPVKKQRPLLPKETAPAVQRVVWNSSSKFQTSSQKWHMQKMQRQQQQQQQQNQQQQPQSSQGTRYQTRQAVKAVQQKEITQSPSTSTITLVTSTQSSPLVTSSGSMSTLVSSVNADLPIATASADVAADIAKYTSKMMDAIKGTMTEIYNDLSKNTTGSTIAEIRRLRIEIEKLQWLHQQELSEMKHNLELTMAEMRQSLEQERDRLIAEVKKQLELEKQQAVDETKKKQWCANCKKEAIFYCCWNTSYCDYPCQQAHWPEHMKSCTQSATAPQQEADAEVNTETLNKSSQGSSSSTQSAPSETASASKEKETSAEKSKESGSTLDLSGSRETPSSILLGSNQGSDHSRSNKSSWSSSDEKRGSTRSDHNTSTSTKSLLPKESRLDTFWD
inactive: [1] -0.017 | [2] -0.044 | [3] -0.109 | [4] -0.105 | [5] -0.006 | [6] 0.092 | [7] 0.035 | [8] 0.001 | [9] -0.028 | [10] 0.049 | [11] -0.011 | [12] -0.056 | [13] -0.019 | [14] 0.022 | [15] 0.036 | [16] -0.073 | [17] -0.025 | [18] -0.004 | [19] 0.009 | [20] 0.043

USP3 (UniProt Q9Y6I4)
UniProt Q9Y6I4, sequence (Q9Y6I4 whole entry, looked up): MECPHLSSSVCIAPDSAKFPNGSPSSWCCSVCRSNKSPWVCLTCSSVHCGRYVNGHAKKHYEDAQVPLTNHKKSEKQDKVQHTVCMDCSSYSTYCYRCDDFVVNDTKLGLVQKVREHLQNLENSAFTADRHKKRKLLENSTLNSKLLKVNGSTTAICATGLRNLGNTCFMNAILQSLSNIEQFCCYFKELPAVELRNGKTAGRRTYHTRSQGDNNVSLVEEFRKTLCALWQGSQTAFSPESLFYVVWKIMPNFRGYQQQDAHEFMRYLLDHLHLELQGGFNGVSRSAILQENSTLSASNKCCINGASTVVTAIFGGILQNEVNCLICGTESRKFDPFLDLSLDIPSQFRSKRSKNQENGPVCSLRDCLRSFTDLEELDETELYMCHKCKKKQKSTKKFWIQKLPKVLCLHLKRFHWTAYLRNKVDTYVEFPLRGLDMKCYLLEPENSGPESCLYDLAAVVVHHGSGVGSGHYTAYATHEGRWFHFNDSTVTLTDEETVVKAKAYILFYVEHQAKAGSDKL
inactive: [1] -0.016 | [2] 0.001 | [3] -0.033 | [4] 0.031 | [5] 0.01 | [6] -0.056 | [7] 0.021 | [8] -0.03 | [9] 0.01 | [10] -0.04 | [11] 0.045 | [12] -0.015 | [13] -0.028 | [14] 0.028 | [15] 0.008 | [16] -0.01 | [17] -0.054 | [18] 0.107 | [19] -0.005 | [20] -0.042

ZFYVE19 (UniProt Q96K21)
UniProt Q96K21, sequence (Q96K21 whole entry, looked up): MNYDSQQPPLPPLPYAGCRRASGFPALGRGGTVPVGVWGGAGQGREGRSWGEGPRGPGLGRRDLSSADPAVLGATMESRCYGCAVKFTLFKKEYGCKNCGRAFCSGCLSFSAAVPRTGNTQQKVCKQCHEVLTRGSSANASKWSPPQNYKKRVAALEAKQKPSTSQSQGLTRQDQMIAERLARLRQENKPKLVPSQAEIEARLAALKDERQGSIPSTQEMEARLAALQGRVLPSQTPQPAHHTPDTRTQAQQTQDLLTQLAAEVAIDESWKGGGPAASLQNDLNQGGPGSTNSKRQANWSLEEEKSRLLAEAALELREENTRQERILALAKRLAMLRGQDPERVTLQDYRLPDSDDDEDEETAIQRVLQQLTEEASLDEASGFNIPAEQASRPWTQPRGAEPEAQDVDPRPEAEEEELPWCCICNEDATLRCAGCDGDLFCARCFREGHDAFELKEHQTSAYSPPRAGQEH
inactive: [1] 0.042 | [2] 0.017 | [3] 0.007 | [4] -0.125 | [5] -0.005 | [6] 0.085 | [7] 0.046 | [8] -0.029 | [9] 0 | [10] 0.149 | [11] 0.014 | [12] -0.001 | [13] 0.007 | [14] 0.053 | [15] -0.041 | [16] -0.01 | [17] 0.006 | [18] -0.003 | [19] 0.014 | [20] 0.003

WIPI2 (UniProt Q9Y4P8)
inactive: [1] 0.006 | [2] -0.024 | [3] -0.02 | [4] -0.086 | [5] -0.008 | [6] 0.089 | [7] -0.003 | [8] 0.098 | [9] -0.025 | [10] 0.035 | [11] 0.032 | [12] 0.043 | [13] 0.007 | [14] -0.018 | [15] -0.004 | [16] -0.054 | [17] 0.011 | [18] 0.053 | [19] -0.005 | [20] 0.021

UNC13D (UniProt Q70J99)
UniProt Q70J99, sequence (Q70J99 whole entry, looked up): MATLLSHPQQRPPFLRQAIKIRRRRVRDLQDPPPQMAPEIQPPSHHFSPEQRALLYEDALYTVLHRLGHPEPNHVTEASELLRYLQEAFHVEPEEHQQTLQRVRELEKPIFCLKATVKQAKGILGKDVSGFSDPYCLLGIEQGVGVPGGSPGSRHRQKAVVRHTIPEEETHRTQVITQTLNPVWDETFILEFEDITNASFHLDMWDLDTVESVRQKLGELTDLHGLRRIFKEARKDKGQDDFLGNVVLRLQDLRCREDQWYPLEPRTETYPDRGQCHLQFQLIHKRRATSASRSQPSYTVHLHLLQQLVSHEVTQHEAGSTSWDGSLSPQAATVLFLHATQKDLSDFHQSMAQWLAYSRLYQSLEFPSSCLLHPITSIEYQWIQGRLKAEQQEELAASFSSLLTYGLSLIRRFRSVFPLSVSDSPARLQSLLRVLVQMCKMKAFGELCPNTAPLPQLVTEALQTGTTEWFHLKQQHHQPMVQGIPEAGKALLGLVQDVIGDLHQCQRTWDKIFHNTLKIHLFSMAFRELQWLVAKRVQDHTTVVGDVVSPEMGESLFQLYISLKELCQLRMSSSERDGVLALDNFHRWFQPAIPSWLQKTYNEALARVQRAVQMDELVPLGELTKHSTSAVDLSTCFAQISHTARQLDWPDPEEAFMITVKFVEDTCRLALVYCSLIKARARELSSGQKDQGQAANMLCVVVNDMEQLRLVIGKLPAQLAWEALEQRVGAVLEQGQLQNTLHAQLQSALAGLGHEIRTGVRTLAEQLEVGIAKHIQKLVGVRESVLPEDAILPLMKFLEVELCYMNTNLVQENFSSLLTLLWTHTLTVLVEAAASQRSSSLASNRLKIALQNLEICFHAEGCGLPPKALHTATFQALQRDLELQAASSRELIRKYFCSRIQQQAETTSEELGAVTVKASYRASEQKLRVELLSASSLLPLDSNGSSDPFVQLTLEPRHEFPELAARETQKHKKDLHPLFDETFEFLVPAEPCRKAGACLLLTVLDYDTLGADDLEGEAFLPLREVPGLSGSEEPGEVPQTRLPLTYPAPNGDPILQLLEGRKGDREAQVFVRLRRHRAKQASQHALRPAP
inactive: [1] -0.032 | [2] -0.032 | [3] -0.038 | [4] 0.029 | [5] -0.039 | [6] -0.089 | [7] -0.015 | [8] 0.009 | [9] -0.066 | [10] 0.002 | [11] 0.043 | [12] -0.014 | [13] -0.05 | [14] 0 | [15] 0 | [16] -0.079 | [17] -0.006 | [18] 0.05 | [19] 0.022 | [20] -0.024

WRN (UniProt Q14191)
inactive: [1] -0.008 | [2] 0.006 | [3] -0.031 | [4] -0.042 | [5] -0.034 | [6] -0.008 | [7] 0.037 | [8] 0.02 | [9] -0.064 | [10] 0.073 | [11] -0.027 | [12] -0.018 | [13] -0.108 | [14] -0.004 | [15] 0.022 | [16] -0.042 | [17] -0.005 | [18] 0.03 | [19] 0.089 | [20] -0.013

WAC (UniProt Q9BTA9)
inactive: [1] 0.005 | [2] -0.04 | [3] 0.018 | [4] 0 | [5] -0.005 | [6] -0.014 | [7] 0.004 | [8] -0.031 | [9] -0.057 | [10] 0.043 | [11] -0.012 | [12] -0.001 | [13] -0.038 | [14] -0.019 | [15] 0.002 | [16] -0.029 | [17] 0 | [18] 0.019 | [19] -0.01 | [20] 0.004
